In PubChem BioAssay (NCI):
About 79,000 compounds went through this panel and 15% of them were active in at least one assay; those are over-represented in the sample as a whole. A number with no mark means an inactive call. The source made the active and inactive calls. Rule as the data show it: active = growth inhibition above about 70%; inactive = the rest.

Key:
[1] = NCI Yeast Anticancer Drug Screen. Data for the rad50 strain (AID 155);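 also: 0% = growth of vehicle-only cultures of the same strain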; details: S. cerevisiae rad50 strain growth inhibition, stronger effect = higher value
Summary of the method: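 Growth of the mutant yeast was measured after compound exposure and referenced to vehicle-treated cultures.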

[2] = NCI Yeast Anticancer Drug Screen. Data for the mec2-1 strain (AID 157); details: S. cerevisiae mec2-1 strain, stronger effect = higher value
Summary of the method: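 Cells of the genetically defined mec2-1 yeast strain are incubated with test compound. Inhibition of growth is calculated against vehicle-treated controls.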

[3] = NCI Yeast Anticancer Drug Screen. Data for the sgs1 mgt1 strain (AID 161);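 also: 0% = growth of cultures given vehicle only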; details: S. cerevisiae sgs1 mgt1 strain, stronger effect = higher value
Summary of the method: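 Genetically altered yeast, compound exposure, growth inhibition relative to vehicle.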

[4] = NCI Yeast Anticancer Drug Screen. Data for the cln2 rad14 strain (AID 165);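 also: 0% = growth equal to vehicle treated cultures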; details: S. cerevisiae cln2 rad14 strain, stronger effect = higher value
Summary of the method: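 The screen exposed genetically defined yeast (cln2 rad14) to test compounds and scored growth inhibition relative to vehicle-treated controls.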

[5] = NCI Yeast Anticancer Drug Screen. Data for the bub3 strain (AID 167); details: S. cerevisiae bub3 mutant strain, stronger effect = higher value
Summary of the method: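 Whole-cell yeast assay. The mutant strain was incubated with compounds, and growth inhibition was determined by comparison with vehicle-treated cells.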

[6] = NCI Yeast Anticancer Drug Screen. Data for the mlh1 rad18 strain (AID 175); details: S. cerevisiae mlh1 rad18 strain growth inhibition, stronger effect = higher value
Summary of the method: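 Compound-treated yeast growth, normalised to vehicle controls. Strain bears defined DNA repair mutations.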

[7] = at 5.0 µM (retest, dose inferred, filed as 0.5)
[8] = at 50.0 µM (retest, dose inferred, filed as 5.0)

| SMILES | growth inhibition [1, 7] | growth inhibition [1, 8] | growth inhibition ([1]; at 50.0 µM) | growth inhibition [2, 7] | growth inhibition [2, 8] | growth inhibition ([2]; at 50.0 µM) | growth inhibition [3, 7] | growth inhibition [3, 8] | growth inhibition ([3]; at 50.0 µM) | growth inhibition [4, 7] | growth inhibition [4, 8] | growth inhibition ([4]; at 50.0 µM) | growth inhibition [5, 7] | growth inhibition [5, 8] | growth inhibition ([5]; at 50.0 µM) | growth inhibition [6, 7] | growth inhibition [6, 8] | growth inhibition ([6]; at 50.0 µM) |
| --- | --- | --- | --- | --- | --- | --- | --- | --- | --- | --- | --- | --- | --- | --- | --- | --- | --- | --- |
| CC1Cc2ccc3c(c2C(c2ccc4c(c2)OCO4)C1C)OCO3 (stereo not given) | -4% | -16% | -3.7% | 3% | -19% | -15.1% | 1% | 14% | -5.1% | -23% | -14% | -4.7% | -5% | -3% | -3.35% | -11% | 26% | 8.9% |
| CCCCN1C(=O)C[C@H]2[C@@H]3CCc4cc(OCCN5CCCC5)ccc4[C@H]3CC[C@]2(C)C1=O | 36% | 75% (active) | 56.9% | 30% | 53% | 55.4% | 66% | 90% (active) | 71.5% (active) | 33% | 70% (active) | 73.1% (active) | 57% | 72% (active) | 78.6% (active) | 68% | 78% (active) | 63.6% |
| COC(=O)/C(C(C)=O)=C(\OC(C)=O)c1ccc(OC)c(OC)c1 | -14% | 80% (active) | 93.5% (active) | -11% | 93% (active) | 91% (active) | -5% | 88% (active) | 46.2% | -11% | 85% (active) | 95.5% (active) | -2% | 86% (active) | 98.1% (active) | -19% | 91% (active) | 60% |
| O=C(O)/C(=C/c1ccccc1)c1ccc2ccccc2c1Br | 11% | 99% (active) | 99.6% (active) | 1% | 100% (active) | 99.7% (active) | 7% | 100% (active) | 99.7% (active) | -18% | 99% (active) | 99.2% (active) | -10% | 99% (active) | 99.7% (active) | 33% | 99% (active) | 99.7% (active) |
| O=c1ccc2nc3ccccc3ccc-2c1 | -159% | -139% | 23% | -53% | -55% | 15.2% | -61% | -64% | 18.3% | -46% | -58% | 20.6% | -63% | -79% | 62% | -117% | -110% | 62.5% |
| C#Cc1cccc(N2C(=O)CCC2=O)c1 | 36% | 44% | 91.7% (active) | 48% | 43% | 93.6% (active) | 99% (active) | 99% (active) | 94.1% (active) | 97% (active) | 99% (active) | 91.2% (active) | 100% (active) | 97% (active) | 92.3% (active) | 42% | 40% | 91.8% (active) |
| CCC[CH2][Sn]([CH2]CCC)([O]C(=O)c1cc(F)ccc1F)[O]C(=O)c1cc(F)ccc1F | 42% | 42% | 84.1% (active) | 25% | 25% | 83.6% (active) | 33% | 33% | 73.1% (active) | 13% | 13% | 70.4% (active) | 22% | 22% | 79.2% (active) | 20% | 20% | 78.2% (active) |
| CN(C)CCCC(=O)OCC[N+](C)(C)C | -2% | 4% | -39.2% | -4% | 6% | -8.5% | -4% | -2% | -11.2% | -14% | -3% | 64.3% | -1% | 5% | 14.2% | -4% | 5% | -12.5% |
| Cc1ccccc1C(O)(c1ccccc1C)C1(O)CCN(C)CC1 | 0% | -3% | 86.2% (active) | -4% | 0% | 96.7% (active) | 2% | -10% | 96.2% (active) | -7% | -11% | 91.8% (active) | -4% | -11% | 96.2% (active) | 13% | -2% | 98.7% (active) |
| C=C(Br)CN1CCC2(c3ccccc3)C(O)C([Se]c3ccccc3)CCC12 (stereo not given) | 85% (active) | 85% (active) | 83.1% (active) | 78% (active) | 78% (active) | 84% (active) | 81% (active) | 81% (active) | 78% (active) | 80% (active) | 80% (active) | 83.3% (active) | 84% (active) | 84% (active) | 84.8% (active) | 89% (active) | 89% (active) | 82.8% (active) |
